This note sets out measurements from PubChem BioAssay (Tox21).

Structures are written as SMILES. A number with no mark means an inactive call. Results filed as inconclusive are left out. Active and inactive are the calls of the source. Unless noted, calls come from the whole dose curve; as a rule, active = well fitted curve in the direction sought with a large enough effect in the repeat runs; inconclusive = weak or mixed curves; inactive = no such curve, though single readings can be large; an effect the other way counts as inactive or inconclusive.

Test [1] in a line: qHTS assay to test for compound auto fluorescence at 535 nm (green) in HEK293 cells (AID 720680).
Test [2] is described as follows: qHTS assay to test for compound auto fluorescence at 460 nm (blue) in HEK293 cell free culture (AID 720681). The method in brief:
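Compounds were added to cell-free DMEM with 10% FBS and fluorescence read directly. The blue channel used 405 nm excitation and 460 nm emission, with triamterene as the reference fluorophore.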

A short description of test [3]: qHTS assay to test for compound auto fluorescence at 535 nm (green) in HEK293 cell free culture (AID 720682). The procedure, abridged:
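Green-channel intensity (Ex/Em 485/535 nm) was recorded from compound-treated wells containing only DMEM with 10% FBS. Fluorescein provided the equivalency standard.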
A general note: Quantitative high-throughput screening tests each substance at several concentrations.

Test [4] in a line: qHTS assay to test for compound auto fluorescence at 590 nm (red) in HEK293 cell free culture (AID 720683). The method in brief: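 Cell-free wells of DMEM with 10% FBS received compound, and intrinsic fluorescence was read at excitation/emission 540/590 nm. Values expressed as equivalence to Rose Bengal sodium.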
Test [5] in a line: qHTS assay to test for compound auto fluorescence at 590 nm (red) in HepG2 cell free culture (AID 720684). The method in brief:
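Compounds are added to culture medium (MEM, 10% FBS) lacking cells, then fluorescence is read at excitation 540 nm, emission 590 nm, with Rose Bengal sodium as the equivalency standard.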

Test [6] is described as follows: qHTS assay to test for compound auto fluorescence at 460 nm (blue) in HepG2 cell free culture (AID 720685). The procedure, abridged:
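Compound (23 nL) or DMSO pinned into cell-free MEM with 10% FBS; blue fluorescence read at 405/460 nm excitation/emission, expressed as auto-fluorescence equivalency to triamterene.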

The nature of test [7]: qHTS assay to test for compound auto fluorescence at 535 nm (green) in HepG2 cell free culture (AID 720686).
A short description of test [8]: qHTS assay to test for compound auto fluorescence at 460 nm (blue) in HepG2 cells (AID 720687). The procedure, abridged: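 HepG2 cells in MEM with 10% FBS, attached overnight at 37 C, were exposed to compound or DMSO for 1 hr at 37 C, 5% CO2. Blue fluorescence was read at 405/460 nm, with triamterene as reference fluorophore.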
Test [9] deals with Glucocorticoid receptor (Homo sapiens) (UniProt P04150). The test is described as follows: qHTS assay to identify small molecule agonists of the glucocorticoid receptor (GR) signaling pathway (AID 720691; active = well fitted activation curve with a large enough effect in the signal ratio in the repeat runs, not every such curve was filed as active; the % refers to the signal ratio). The procedure, abridged: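 Fluorescence intensity from LiveBLAzer B/G FRET substrate (2 h, room temperature) reports beta-lactamase expression driven by the glucocorticoid response element in GR-bla HeLa cells after 18 h compound exposure at 37 C.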
Glucocorticoid receptor (Homo sapiens), sequence (P04150 whole entry, looked up): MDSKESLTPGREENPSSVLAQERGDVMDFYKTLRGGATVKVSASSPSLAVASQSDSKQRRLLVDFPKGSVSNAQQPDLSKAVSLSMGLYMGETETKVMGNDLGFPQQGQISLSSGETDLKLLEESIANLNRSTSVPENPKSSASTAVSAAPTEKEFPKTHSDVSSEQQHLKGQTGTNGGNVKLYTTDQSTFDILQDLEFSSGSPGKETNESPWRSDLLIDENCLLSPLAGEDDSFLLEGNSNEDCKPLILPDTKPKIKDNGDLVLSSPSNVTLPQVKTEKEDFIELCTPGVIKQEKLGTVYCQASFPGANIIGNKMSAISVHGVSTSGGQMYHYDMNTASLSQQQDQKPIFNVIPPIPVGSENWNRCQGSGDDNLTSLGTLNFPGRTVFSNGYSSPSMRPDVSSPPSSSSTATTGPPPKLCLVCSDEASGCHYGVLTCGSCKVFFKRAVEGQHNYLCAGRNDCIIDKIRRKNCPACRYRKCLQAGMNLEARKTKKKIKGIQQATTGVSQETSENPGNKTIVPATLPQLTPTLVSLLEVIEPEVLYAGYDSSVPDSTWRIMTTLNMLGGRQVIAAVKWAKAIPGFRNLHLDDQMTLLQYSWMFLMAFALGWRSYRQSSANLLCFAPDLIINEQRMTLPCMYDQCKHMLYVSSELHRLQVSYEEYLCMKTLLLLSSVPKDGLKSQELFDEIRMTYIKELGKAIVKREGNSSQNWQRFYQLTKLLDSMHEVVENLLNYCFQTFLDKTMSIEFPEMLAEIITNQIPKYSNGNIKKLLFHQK

For test [10] the target is unchanged. The test is described as follows: qHTS assay to identify small molecule antagonists of the glucocorticoid receptor (GR) signaling pathway (AID 720692; active = well fitted inhibition curve with a large enough effect in the signal ratio in the repeat runs, not every such curve was filed as active; the % refers to the signal ratio). The method in brief:
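HeLa GR-bla cells; cmpd + dex 5 nM final, 18 h 37 C; LiveBLAzer B/G FRET substrate 2 h RT; fluorescence intensity read. Antagonist mode, qHTS.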

Test [11] is described as follows: qHTS assay for identifying genotoxic compounds that show differential cytotoxicity against isogenic chicken DT40 cell lines with known DNA damage response pathways - wild type cell line (AID 743012). Note: nearly all actives have a fitted effect of over 60% in size. Note: potency is the fitted concentration of half-maximal effect. The procedure, abridged:
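Wild type DT40, 300 cells/well, ~0.5 h settle at 37 C/5% CO2; compounds in DMSO added by pintool; 40 h at 37 C/5% CO2; CellTiter-Glo, 30 min RT; luminescence.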

Test [12] in a line: qHTS assay to identify small molecule antagonists of the androgen receptor (AR) signaling pathway - cell viability counter screen (AID 743033; note: nearly all actives have a fitted effect of over 45% in size).
A short description of test [13]: qHTS assay to identify small molecule antagonists of the androgen receptor (AR) signaling pathway using the MDA cell line - cell viability counter screen (AID 743041; note: nearly all actives have a fitted effect of over 45% in size). The method in brief:
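Same-well cytotoxicity was assessed by CellTiter-Fluor in MDA-kb2 AR-luc cells after 16 h of compound treatment under R1881 agonism.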

Test [14] can be described thus: qHTS assay to identify small molecule antagonists of the glucocorticoid receptor (GR) signaling pathway - cell viability counter screen (AID 720693). Note: nearly all actives have a fitted effect of over 55% in size.
Test [15] is described as follows: qHTS assay for identifying genotoxic compounds that show differential cytotoxicity against isogenic chicken DT40 cell lines with known DNA damage response pathways - Rev3 mutant cell line (AID 743014). Note: nearly all actives have a fitted effect of over 55% in size. Note: potency is the fitted concentration of half-maximal effect.
The target of test [16] is Androgen receptor (Homo sapiens) (UniProt P10275). The test is described as follows: qHTS assay to identify small molecule antagonists of the androgen receptor (AR) signaling pathway (AID 743035; active = well fitted inhibition curve with a large enough effect in the signal ratio in the repeat runs, not every such curve was filed as active; the % refers to the signal ratio). The method in brief: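 Fluorescence from a beta-lactamase FRET substrate (LiveBLAzer B/G, 2 h, room temperature) measured inhibition of R1881-stimulated signaling in GeneBLAzer AR-UAS-bla HEK293 cells exposed to compound for 16 h at 37C.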
Androgen receptor (Homo sapiens), sequence (P10275 whole entry, looked up): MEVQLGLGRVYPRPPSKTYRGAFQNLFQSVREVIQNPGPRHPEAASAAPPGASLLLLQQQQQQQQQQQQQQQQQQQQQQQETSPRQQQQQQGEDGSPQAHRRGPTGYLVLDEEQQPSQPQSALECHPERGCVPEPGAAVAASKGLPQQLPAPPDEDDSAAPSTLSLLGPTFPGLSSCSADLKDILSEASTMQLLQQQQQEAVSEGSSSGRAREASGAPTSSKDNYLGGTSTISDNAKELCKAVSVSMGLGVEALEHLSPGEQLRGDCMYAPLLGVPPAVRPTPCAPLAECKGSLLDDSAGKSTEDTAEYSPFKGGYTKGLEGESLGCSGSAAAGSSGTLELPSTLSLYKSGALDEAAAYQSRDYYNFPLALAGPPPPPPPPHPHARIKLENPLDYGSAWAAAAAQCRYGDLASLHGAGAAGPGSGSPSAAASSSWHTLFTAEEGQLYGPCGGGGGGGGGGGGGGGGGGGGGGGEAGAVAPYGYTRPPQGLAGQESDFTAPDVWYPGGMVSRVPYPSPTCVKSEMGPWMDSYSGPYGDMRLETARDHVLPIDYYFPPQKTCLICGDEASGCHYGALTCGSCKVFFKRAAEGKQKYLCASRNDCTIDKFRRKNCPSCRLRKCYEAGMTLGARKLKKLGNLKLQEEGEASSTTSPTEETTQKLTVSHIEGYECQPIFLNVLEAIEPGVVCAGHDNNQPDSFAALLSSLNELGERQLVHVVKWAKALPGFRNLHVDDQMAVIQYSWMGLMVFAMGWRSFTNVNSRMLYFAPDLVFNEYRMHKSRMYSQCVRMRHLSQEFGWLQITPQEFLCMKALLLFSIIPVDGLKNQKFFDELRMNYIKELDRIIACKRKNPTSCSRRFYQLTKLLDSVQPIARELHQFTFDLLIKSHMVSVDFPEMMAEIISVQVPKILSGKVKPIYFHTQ

The target is the same in test [17]. Kind of test: qHTS assay to identify small molecule agonists of the androgen receptor (AR) signaling pathway (AID 743036; active = well fitted activation curve with a large enough effect in the signal ratio in the repeat runs, with a control signal flat, not every such curve was filed as active; the % refers to the signal ratio). The method in brief:
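Cell-based FRET reporter assay: HEK293 line with a UAS-beta-lactamase construct, compounds added in DMSO, 16 h exposure at 37C, then 2 h substrate step at room temperature and fluorescence intensity read.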

For test [18] the target is unchanged. Kind of test: qHTS assay to identify small molecule agonists of the androgen receptor (AR) signaling pathway using the MDA cell line (AID 743040; note: nearly all actives have a fitted effect of over 20% in size). The method in brief: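 Human breast carcinoma MDA-kb2 reporter cells (MMTV-luc, AR/GR elements) were treated for 16 h at 37C in 0% CO2 following a 5 h settling period. Signal was quantified by ONE-Glo luminescence.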

Test [19] has the same target. Kind of test: qHTS assay to identify small molecule antagonists of the androgen receptor (AR) signaling pathway using the MDA cell line (AID 743042; note: nearly all actives have a fitted effect of over 55% in size). The procedure, abridged:
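MDA-kb2 breast carcinoma cells carrying MMTV-luciferase (AR/GR responsive) were co-treated with compounds and the agonist R1881 for 16 h at 37C. Inhibition read as ONE-Glo luminescence; CellTiter-Fluor fluorescence measured in parallel for cytotoxicity.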

The nature of test [20]: qHTS assay for identifying genotoxic compounds that show differential cytotoxicity against isogenic chicken DT40 cell lines with known DNA damage response pathways - Rad54/Ku70 mutant cell line (AID 743015). Note: nearly all actives have a fitted effect of over 60% in size.
% is set by controls: 0 for no effect and ±100 for the full control effect.

As to `CC(=O)N[C@@H](CCC(=O)O)C(=O)O`, the compound was called inactive in test [1], in [2], in test [3], in [4], in [5] and in [6]. Besides, the compound was called inactive in test [7], in test [8] and in [10]. The Potency entry in test [9], in test [11], in test [12] and in test [13] was “inactive” throughout.
Regarding `OC[C@H](Cc1cccc(O)c1)[C@H](CO)Cc1cccc(O)c1`, the compound was called inactive in test [1], in test [2], in test [3], in test [4], in test [5] and in test [6]. In addition, the call in [7], in test [8], in [10] and in test [14] was inactive. Besides, the Potency entry in test [9], in test [12] and in [13] was “inactive” in each case.
Turning to `C=C(C)C1CCC(C)(O)CC1` (stereo not given), the outcome in test [1], in test [2], in test [3], in test [4], in test [5] and in test [6] was inactive. Further, the outcome in test [7], in test [8], in [10], in test [14], in [17] and in [18] was inactive. Moreover, the Potency entry in test [9], in test [11], in [15], in test [12], in test [16] and in [19] was “inactive” in each case.
With `O=Cc1ccc(Cl)c(Cl)c1`, the compound was called inactive in test [1], in test [2], in [3], in test [4], in [5] and in [6]. Moreover, the outcome in test [7], in test [8], in test [10] and in test [14] was inactive. Moreover, the Potency entry in [9], in test [11], in [12] and in [13] was “inactive” throughout.
Regarding `CCN(C)C(=O)Oc1cccc([C@H](C)N(C)C)c1`, the compound was classed as inactive in test [1], in test [2], in [3], in test [4], in test [5] and in test [6]. Moreover, the compound was classed as inactive in test [7], in [8], in test [10], in test [14], in test [17] and in test [18]. The Potency entry in [9], in test [11], in [15], in test [20], in test [12] and in test [16] was “inactive” throughout. In addition, the Potency result in [13] and in test [19] was “inactive” in each case.
As for `CO[C@@H]1[C@@H](OC(N)=O)[C@@H](O)[C@H](Oc2ccc3c(O)c(NC(=O)c4ccc(O)c(CC=C(C)C)c4)c(=O)oc3c2C)OC1(C)C`, the fluorescence, % of fluorescein in test [1] is -0.0123% [at 18.6 µM]. For the same compound, the fluorescence, % of fluorescent control is 0.0286% [at 18.6 µM] in [2], 0.0652% [at 18.6 µM] in [4], 0.0828% [at 18.6 µM] in test [6] and 0.0292% [at 18.6 µM] in test [8]. In test [3], the activity change was -0.156% [at 18.6 µM]. In addition, in [5], the fluorescence, % of Rose Bengal is 0.235% [at 18.6 µM]. Moreover, the fluorescence, % of fluorescein control in [7] is -0.0494% [at 18.6 µM]. Also, the Potency entry in test [9], in test [11], in test [15], in [20], in [12] and in [13] was “inactive” each time. The result in [10] and in test [14] was inactive.
For `CCCCCCOc1ccccc1C(N)=O`, the call in test [1], in test [2], in [3], in [4], in test [5] and in test [6] was inactive. Moreover, the compound was classed as inactive in test [7], in test [8] and in test [14]. Besides, in test [9], the Potency result is “inactive”. For the same compound, the Potency in test [11] was 23.7 µM (active); in test [15], 21.1 µM (active).
With `Cc1ccccc1N=O`, the outcome in test [1], in test [2], in test [3], in test [4], in test [5] and in test [6] was inactive. Further, the compound was classed as inactive in test [7], in test [8], in [10] and in test [14]. The Potency result in test [9], in [11], in test [20] and in test [12] was “inactive” throughout.
